This is a sample that favours compounds with a hit; in the whole collection about 3% have one here.
KAT2A inh – GCN5L2 (KAT2A) acetyltransferase inhibition; GCN5L2 HAT assay, ThioGlo1 CoA-SH fluorescence; Potency, µM (series often up to 58.9 µM), inactives show top-dose activity change, negative = inhibition, hits mostly inhibitors; 390,000 compounds, 0.21% hits; further: on the % scale 0 is the no-effect control and ±100 the full control effect
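GCN5L2 (20nM final) in 50mM HEPES, 0.1mM EDTA pH 7.5, 0.01% Tween-20 was preincubated 15 min at room temperature with compound, then given ThioGlo1 (50uM), H3(1-25) peptide (75uM) and acetyl-CoA (70uM); CoA-thiol fluorescence (Ex340/Em540) was read at 0 and 20 min.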
VDR inhibitor – vitamin D3 receptor (human) inhibition. Potency, µM, without a hit: max response, negative = inhibition, hits mostly inhibitors. P11473. 400,000 compounds, 0.93% hits. AID 504847. VDR-SRC2-3 peptide fluorescence polarization, 2 h; further: on the % scale 0 is the no-effect control and ±100 the full control effect
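FP read-out; VDR + SRC2-3 coactivator peptide; 23 nl compound by pintool; 2 h RT incubation; reagents held at 4 deg C, protected from light.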
PLK1 PBD block – inhibitors of human PLK1 polo-box domain binding; Potency, µM, without a hit: max response, negative = inhibition, usual class: inhibitors; AID 720504; 360,000 compounds, 2.8% hits; Plk1 PBD binding of FITC phosphopeptide, fluorescence polarization; further: series mostly up to about 57 µM; on the % scale 0 is the no-effect control and ±100 the full control effect; nearly all actives have a fitted effect of over 65% in size
PTAP TSG101 blk – blocks PTAP/TSG101 interaction to inhibit HIV-1 budding; Q99816; Fluorescence polarization, FITC-PTAP peptide / Tsg101 binding; Potency, µM (top dose mostly 115 µM), inactives show top-dose activity change, negative = inhibition, usual class: inhibitors; 340,000 tested, under 10 active; AID 493005; active means well fitted inhibition curve with a large enough effect in the main read-out, with a control signal flat, not every such curve was filed as active; inconclusive means small, poorly fitted or top-dose-only effect, or effect the other way, or a change in a side signal; inactive means no such curve, though single readings can be large or run the other way; further: % of control where 0% means no effect
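FP read-out: FITC-PTAP peptide, 50 nM final, binding Tsg101 binding domain, 10 uM final; 20 min, r.t.; 10 mM HEPES pH 7.5, 0.15 M NaCl, 0.01% Tween 20, 3 mM EDTA, 0.1 mM TCEP.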
USP1-UAF1 inh – blocks the human USP1/UAF1 deubiquitinase complex. recombinant USP1/UAF1, Ub-Rhodamine cleavage fluorescence. Potency, µM (series often up to 57.1 µM), for inactives: at the highest dose activity change, negative = inhibition, actives largely listed as inhibitors. 390,000 compounds, 0.23% hits; further: on the % scale 0 is the no-effect control and ±100 the full control effect; nearly all actives have a fitted effect of over 60% in size
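USP1/UAF1 complex at 1 nM was preincubated with compound for 15 min at room temperature, then Ub-Rho substrate (150nM final) was added. Fluorescence (480/540 nm) was read kinetically, 6 reads every 60 seconds.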
An asterisk follows results filed as active; ! = not active in a repeat; [ ] = remark or other dose. Unless noted, the call rests on the fitted dose curve; in most records, active means well fitted curve in the direction sought with a large enough effect; inconclusive means small, poorly fitted or top-dose-only effect, or another doubt; inactive means no such curve, though single readings can be large; an effect the other way counts as inactive or inconclusive. Potency means the concentration at half of the fitted maximal effect.

Results for CC(=O)Nc1ccc(S(=O)(=O)/N=C2\C(=O)c3ccccc3C([O-])=C2n2cc[n+](-c3ccccn3)c2)cc1 ?
KAT2A inh: -1%; VDR inhibitor: -26%; PLK1 PBD block: -28%; PTAP TSG101 blk: -2%; USP1-UAF1 inh: 25µM*

How did Nc1ccc2nc(SCc3ccccc3F)sc2c1 do in these assays?
KAT2A inh: -10%; VDR inhibitor: -18%; PLK1 PBD block: 15µM*; PTAP TSG101 blk: -4%; USP1-UAF1 inh: inconclusive

Results for O=C(O)c1ccc(N/N=C/c2ccc(-c3ccc(Cl)cc3Cl)o2)cc1 ?
KAT2A inh: -26%; VDR inhibitor: -1%; PLK1 PBD block: 24µM*; PTAP TSG101 blk: 1%; USP1-UAF1 inh: inconclusive

How did Cc1ccc(S(=O)(=O)N2C(=O)C(C)SC2=Nc2ccccc2)cc1 (stereo unspecified) do in these assays?
KAT2A inh: 2%; VDR inhibitor: 4%; PLK1 PBD block: -13%; PTAP TSG101 blk: 0%; USP1-UAF1 inh: -13%

How did O=C(NCCc1ccc(Cl)cc1)c1cccn1-c1nnc(N2CCCCC2)s1 do in these assays?
KAT2A inh: -4%; VDR inhibitor: 10%; USP1-UAF1 inh: -26%

What do the screens show for `CCOC(=O)C(C(=O)OCC)C(C(=O)OCC)N1CCOCC1` (stereo unspecified)?
KAT2A inh: -9%; VDR inhibitor: 40µM*; PLK1 PBD block: 24µM*; PTAP TSG101 blk: 1%; USP1-UAF1 inh: -2%

Results for Cc1ccc(CNC(=O)CCS(=O)(=O)c2ccc(Br)cc2)cc1 ?
KAT2A inh: inconclusive; VDR inhibitor: -15%; PLK1 PBD block: 17µM*; PTAP TSG101 blk: 1%; USP1-UAF1 inh: -18%

What do the screens show for `O=C(CSc1n[nH]c(=O)[nH]c1=O)Nc1ccc2c(c1)C(=O)c1ccccc1C2=O`?
KAT2A inh: inconclusive; VDR inhibitor: inconclusive; PLK1 PBD block: 6.7µM*; PTAP TSG101 blk: -6%; USP1-UAF1 inh: inconclusive

What do the screens show for `C[N+]1(C)CC[C@@H](OC(=O)[C@@](O)(c2ccccc2)C2CCCC2)C1`?
KAT2A inh: 13%[21.4 µM]; VDR inhibitor: 7%

Results for COc1ccc(NC(=S)NCCCN2CCCC2)cc1Cl ?
KAT2A inh: -5%; VDR inhibitor: -20%; PLK1 PBD block: 19µM*; PTAP TSG101 blk: 0%; USP1-UAF1 inh: -17%

Results for COC(=O)c1ccc(/C=N/NC(=O)C2CC(=O)N(c3ccc(F)cc3)C2)cc1 (stereo unspecified) ?
KAT2A inh: 0%; VDR inhibitor: 12%; PLK1 PBD block: -6%; PTAP TSG101 blk: -3%; USP1-UAF1 inh: -18%

How did CCc1ccccc1Nc1sc(C(=O)c2ccccc2)c(N)c1S(=O)(=O)c1ccccc1 do in these assays?
KAT2A inh: -11%; VDR inhibitor: 0%; USP1-UAF1 inh: -14%

What do the screens show for `CCCCSc1nnc2c(n1)OC(c1ccc(Br)s1)Nc1ccccc1-2` (stereo unspecified)?
KAT2A inh: -5%; VDR inhibitor: -29%; USP1-UAF1 inh: -7%

Results for COc1ccc(C(=O)CN2C(=O)N(c3ccc(C(C)=O)cc3)S(=O)(=O)c3ccccc32)cc1 ?
KAT2A inh: 0%; VDR inhibitor: 9%; USP1-UAF1 inh: inconclusive

How did Cc1cc(C)c2c(CC(=O)NC(C)C)coc2c1 do in these assays?
KAT2A inh: -2%; VDR inhibitor: -6%; PLK1 PBD block: -3%; PTAP TSG101 blk: -3%; USP1-UAF1 inh: -2%

How did CC(=O)c1ccc(NS(=O)(=O)c2ccc(N/C=C/C(=O)c3ccc(F)cc3)cc2)cc1 do in these assays?
KAT2A inh: -10%; VDR inhibitor: -25%; PLK1 PBD block: 17µM*; PTAP TSG101 blk: 2%; USP1-UAF1 inh: -13%

What do the screens show for `COc1cc(/C=N/O)ccc1OCc1ccc(Cl)cc1`?
KAT2A inh: 0%

How did COc1cccc(-c2[nH]nc3c2C(c2ccoc2)C(C#N)=C(N)O3)c1 (stereo unspecified) do in these assays?
KAT2A inh: -12%; VDR inhibitor: -5%; PLK1 PBD block: 27µM*; PTAP TSG101 blk: -5%; USP1-UAF1 inh: -9%

Results for COCCNc1nc(-c2c(C)noc2C)nc2ccccc12 ?
KAT2A inh: -18%; VDR inhibitor: -14%

Results for C[C@H]1CCC[C@]2(C)C[C@H]3OC(=O)C(CN4CCCCCC4)[C@H]3C=C12 (stereo partly specified) ?
KAT2A inh: -3%; VDR inhibitor: -6%; PLK1 PBD block: -3%; PTAP TSG101 blk: 2%; USP1-UAF1 inh: -17%

Results for Cc1nc(C)c(C(=O)N(c2ccc(F)cc2)C(C(=O)NCC2CCCO2)c2ccccc2)s1 (stereo unspecified) ?
KAT2A inh: 0%; VDR inhibitor: inconclusive; PLK1 PBD block: inconclusive; PTAP TSG101 blk: 0%; USP1-UAF1 inh: -15%

How did CC(C)(C)C1CCc2c(sc(NC(=O)c3cccc(Cl)c3)c2C(N)=O)C1 (stereo unspecified) do in these assays?
KAT2A inh: 0%; VDR inhibitor: inconclusive; USP1-UAF1 inh: -7%

How did CC(C)(C)c1cc(C(=O)NNc2cc(C(F)(F)F)ccc2Cl)n(Cc2ccccc2)n1 do in these assays?
KAT2A inh: -10%; VDR inhibitor: 15%; PLK1 PBD block: 5%; PTAP TSG101 blk: 1%; USP1-UAF1 inh: -8%

Results for CCCc1nc2c(s1)CCc1onc(-c3ccc(OC)cc3)c1-2 ?
VDR inhibitor: inconclusive; PLK1 PBD block: 27µM*; PTAP TSG101 blk: -1%; USP1-UAF1 inh: inconclusive

What do the screens show for `CCCN(C(=O)COC(=O)CSc1ccc([N+](=O)[O-])cc1)C1CCS(=O)(=O)C1` (stereo unspecified)?
KAT2A inh: -2%; VDR inhibitor: 89µM*; PLK1 PBD block: 11µM*; PTAP TSG101 blk: -3%; USP1-UAF1 inh: -10%

Results for O=C(CN1c2ccccc2S(=O)(=O)c2ccccc21)Nc1ccccc1Cl ?
KAT2A inh: 0%; VDR inhibitor: 2%; USP1-UAF1 inh: -18%

What do the screens show for `CC(=O)Nc1ccc(S(=O)(=O)N2CCN(C(=O)Cc3ccccc3)CC2)cc1`?
KAT2A inh: -8%; VDR inhibitor: inconclusive; PLK1 PBD block: 27µM*; PTAP TSG101 blk: 0%; USP1-UAF1 inh: -4%

Results for CC(=O)NCCC(=O)N(C)CC1CCN(CCc2cccc(C(F)(F)F)c2)CC1 ?
KAT2A inh: -6%; VDR inhibitor: inconclusive; PLK1 PBD block: 21µM*; PTAP TSG101 blk: -2%; USP1-UAF1 inh: -18%

How did CN(C)c1nc(C=C(C#N)C#N)c(Cl)n1-c1ccc(F)cc1 do in these assays?
KAT2A inh: -7%; VDR inhibitor: 25µM*; PLK1 PBD block: 15µM*; PTAP TSG101 blk: -7%; USP1-UAF1 inh: -22%

Results for Cn1c(SCC(=O)NC2CCS(=O)(=O)C2)nnc1-c1ccco1 (stereo unspecified) ?
KAT2A inh: 1%; VDR inhibitor: -13%; PLK1 PBD block: -4%; PTAP TSG101 blk: 0%; USP1-UAF1 inh: -16%

What do the screens show for `COc1ccccc1/C=C1\SC(=S)N(NS(=O)(=O)c2ccc(C)cc2)C1=O`?
KAT2A inh: 20%; VDR inhibitor: -3%; PLK1 PBD block: 27µM*; PTAP TSG101 blk: 0%; USP1-UAF1 inh: -25%

Source: PubChem BioAssay (National Center for Advancing Translational Sciences (NCATS))
